Reference: PubChem BioAssay (NCATS)
Values without a mark were called inactive. Results filed as inconclusive are left out. A call without a number means that no potency is given here. Calls of active or inactive are those of the source. The call rests on the fitted dose curve; in most records, active means well fitted curve in the direction sought with a large enough effect; inconclusive means small, poorly fitted or top-dose-only effect, or another doubt; inactive means no such curve, though single readings can be large; an effect the other way counts as inactive or inconclusive.

Columns and labels:
[1] = HEK293 24hr Apoptosis Induction qHTS against the NCATS CANVASS Library (AID 1347359)
Procedure, shortened: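 Caspase-3/7 activation measured as luminescence from the DEVD-based Caspase-Glo reagent, 15 min at room temperature, following 24-hour compound treatment of HEK293 cells.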

[2] = test system: NAD(P)H diaphorase (Clostridium kluyveri); test: Diaphorse counterscreen qHTS: Assay Interference Panel against the NCATS CANVASS Library (AID 1347362)
Procedure, shortened: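 Counterscreen for coupling-enzyme interference: resorufin fluorescence from resazurin/NADH turnover, read after 5 min at room temperature. Compounds were tested over an 11-point series after 15 min dark preincubation with diaphorase in PBS-Tween.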

[3] = qHTS for ATAD5 Agonist screened against the NCATS CANVASS Library (AID 1347367);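 further: luciferase reporter driven by ATAD5 which rises upon DNA damage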
Procedure, shortened: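 Luciferase reporter under ATAD5 control, stably integrated in HEK293T cells (2000/well). Compounds (11 points) incubated 16 h at 37C; viability read first by CellTiter-Fluor, then luminescence reporting ATAD5 activation. MMS positive control.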

[4] = G06 Cancer Cell Toxicity qHTS against the NCATS CANVASS Library (AID 1347368); further: nearly all actives have a fitted effect of over 60% in size; further: potency means the concentration at half of the fitted maximal effect
Procedure, shortened: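 Viability measured by CellTiterGlo ATP luminescence after 72 hr at 37C, 5% CO2. Canine G06 glioma cells plated at 500/well. Compounds tested as 11-point qHTS titrations.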

[5] = qHTS for ATAD5 Antagonist screened against the NCATS CANVASS Library (AID 1347370); further: nearly all actives have a fitted effect of over 65% in size; further: potency means the concentration at half of the fitted maximal effect
Procedure, shortened: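 Compounds (11-point) co-dosed with 10 µM 5-FUrd for 16 h at 37 °C onto HEK293T-ATAD5 luciferase reporter cells. Viability measured by CellTiter-Fluor fluorescence, then ATAD5 reporter signal by luminescence.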

[6] = J3T Cancer Cell Toxicity qHTS against the NCATS CANVASS Library (AID 1347371); further: potency means the concentration at half of the fitted maximal effect
Procedure, shortened: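 Cytotoxicity read as CellTiterGlo ATP luminescence after 72 h incubation (37C, 5% CO2) of J3T canine glioma cells (500/well) with an 11-point compound series.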

[7] = molecular target: Nuclear receptor subfamily 1 group I member 3 (Homo sapiens) (UniProt Q14994); test: qHTS for Constitutive Androstane Receptor (CAR) Antagonist screened against the NCATS CANVASS Library (AID 1347372); further: potency means the concentration at half of the fitted maximal effect
Procedure, shortened: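 Antagonist mode: compound added alongside 50 nM CITCO to HepG2-hCAR-CYP2B6 reporter cells, 24hr at 37C. Viability by CellTiter-Fluor fluorescence, then CAR-driven luciferase by ONE-Glo luminescence.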

[8] = molecular target: Nuclear receptor subfamily 1 group I member 3 (Homo sapiens) (UniProt Q14994); test: qHTS for Constitutive Androstane Receptor (CAR) Agonist screened against the NCATS CANVASS Library (AID 1347373);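 further: every well also contained 1.5 µM PK11195 alongside the test compound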
Procedure, shortened: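 Agonist mode with 1.5uM PK11195 present: compounds for 24hr on HepG2-hCAR-CYP2B6 cells. CellTiter-Fluor fluorescence (ex 405, em 540 nm) gives viability; ONE-Glo luminescence reports CAR activation.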

[9] = 10-beta competent E. coli microbial cell viability qHTS against the NCATS CANVASS Library (AID 1347376); further: series mostly up to about 46 µM
Procedure, shortened: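 Read-out: BacTiter-Glo ATP luminescence, taken 20 min after reagent addition. Beforehand, 10-beta competent E. coli at 0.2 OD had been incubated overnight at 37C with compounds at 11 concentrations.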

[10] = qHTS for H2AX Agonists against the NCATS CANVASS Library (AID 1347378)
Procedure, shortened: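 CHO-K1 cells (1000/well, overnight at 37C) exposed to compounds at several concentrations for 3 hr at 37C, 0.76% DMSO final. Lysates read by TR-FRET (phospho-H2AX S139 Eu-cryptate antibody / H2AX-d2 antibody) after 24 hr at room temperature; 665/615 nm ratio.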

[11] = Inflammasome Signaling qHTS Counterscreen: IL-1-beta AlphaLISA counterscreen against the NCATS CANVASS Library (AID 1347381);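 further: cell-free check with purified IL-1β in medium and no THP-1 cells; series mostly up to about 57 µM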
Procedure, shortened: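 Purified IL-1-beta (4 pg/well) + compound, 11-pt conc. series; acceptor beads 6 ug/mL + biotin-Ab 0.6 nM final, 1 h RT; SA-donor 24 ug/ml final, 30 min dark RT; read ex 680/em 615.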

[12] = Cytotoxicity qHTS for assessment of Hepg2 cells membrane integrity screened against the NCATS CANVASS Library (AID 1347387)
Procedure, shortened: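 Membrane damage quantified as fluorescent LDH-release signal (ex 560, em 590 nm) in HepG2 cells treated 5 hr at 37C. qHTS format, 11 concentrations spanning 0.59 nM - 46 uM final, cells plated at 2000 per well the night before.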

[13] = qHTS assay for small molecule disruptors of mitochondrial membrane potential screened against the NCATS CANVASS Library (AID 1347389); further: nearly all actives have a fitted effect of over 60% in size; further: potency means the concentration at half of the fitted maximal effect
Procedure, shortened: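 Mitochondrial membrane potential in HepG2: 1 h compound treatment (11-point concentration series), 30 min m-MPI dye at 37C, then dual fluorescence of J-aggregates (ex 540/em 590) and monomers (ex 490/em 535); lower red/green ratio indicates depolarization.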

[14] = qHTS for activators of dead-cell proteases activity screened against the NCATS CANVASS Library (AID 1347392);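 further: luminescence from protease leaking out of membrane-damaged cells cleaving impermeant substrate; rising signal means more cytotoxicity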
Procedure, shortened: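 Luminescent dead-cell protease readout (AAF-aminoluciferin, 15 min, room temperature) after 5 h compound treatment of HepG2 cells (2000/well, pre-attached 18 h). Eleven concentrations.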

[15] = Vero-766 cells viability qHTS against the NCATS CANVASS Library: Counterscreen for Zika virus inhibition assay (AID 1347394); further: nearly all actives have a fitted effect of over 60% in size; further: potency means the concentration at half of the fitted maximal effect
Procedure, shortened: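 Vero 766 cells (1000/well), without Zika virus, were exposed to compounds for 72 h at 37C. Viability was measured by CellTiter Glo luminescence. Media-only wells served as 100% inhibition.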

[16] = HPAF-II 24hr Apoptosis Induction qHTS against the NCATS CANVASS Library (AID 1347356)
Procedure, shortened: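 Caspase-Glo 3/7 luminescence, read after 15 min room-temperature development, measures apoptosis in HPAF-II cells treated 24 h at 37 degrees C with an 11-point concentration series; 500 cells/well; doxorubicin control.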

[17] = HPAF-II 18hr Apoptosis Induction qHTS against the NCATS CANVASS Library (AID 1347360)
Procedure, shortened: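 HPAF-II cells at 500/well were exposed for 18 h at 37 C to an 11-point compound series. Caspase-3/7 activity was read by Caspase-Glo luminescence after 15 min at RT.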

[18] = qHTS for Hypoxia signaling pathway (HIF-1) agonists against the NCATS CANVASS Library (AID 1347375)
Procedure, shortened: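 Beta-lactamase reporter under HRE control in ME-180 cells; compounds (11-point qHTS series) added after 5 hrs plating, then 17 hrs at 37C. FRET substrate read after 2 hr; same-well CellTiter-Glo luminescence gave viability and normalization.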

[19] = qHTS for Activators of p53 Stress Response Pathway screened against the NCATS CANVASS Library (AID 1347388)
Procedure, shortened: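 Beta-lactamase reporter driven by p53 response elements in HCT-116 cells, read as the 460 nm/530 nm emission ratio after CCF4 loading, following 16 h of exposure to an 11-point series. Cell viability was measured in the same wells by CellTiter-Glo luminescence.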

[20] = Secretion counterscreen for inhibitors of the SERCaMP assay screened against the NCATS CANVASS Library (AID 1347390);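 further: light from luciferase secreted into medium read as a measure of general secretion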; further: potency means the concentration at half of the fitted maximal effect
Procedure, shortened: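 SH-SY5Y cells with constitutively secreted GLuc reporter, 1000 cells/well, treated 20 h at 37C with compounds at 0.001 - 77 uM final; secreted luciferase read as luminescence after coelenterazine; Brefeldin A as positive control.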

Sequence of Nuclear receptor subfamily 1 group I member 3 (Homo sapiens) (Q14994 whole entry, looked up): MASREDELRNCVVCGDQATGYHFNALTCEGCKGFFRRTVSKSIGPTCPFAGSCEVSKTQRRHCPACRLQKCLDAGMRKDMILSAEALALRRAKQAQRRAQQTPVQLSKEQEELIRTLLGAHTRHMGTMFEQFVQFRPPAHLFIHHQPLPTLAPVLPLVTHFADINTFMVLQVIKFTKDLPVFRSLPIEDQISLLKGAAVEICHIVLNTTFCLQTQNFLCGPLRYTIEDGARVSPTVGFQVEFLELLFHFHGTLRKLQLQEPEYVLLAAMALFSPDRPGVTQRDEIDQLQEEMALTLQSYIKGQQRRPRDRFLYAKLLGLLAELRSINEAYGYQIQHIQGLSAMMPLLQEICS

| Structure (SMILES) | Potency [1] | Potency [2] | Potency [3] | Potency [4] | Potency [5] | Potency [6] | Potency [7] | Potency [8] | outcome [9] | Potency [10] | outcome [11] | outcome [12] | Potency [13] | Potency [14] | Potency [15] | outcome [16] | Potency [17] | outcome [18] | Potency [19] | Potency [20] |
| --- | --- | --- | --- | --- | --- | --- | --- | --- | --- | --- | --- | --- | --- | --- | --- | --- | --- | --- | --- | --- |
| COc1cc(O)c(C(=O)[C@@H]2[C@H](CC=C(C)C)C(C)=CC[C@H]2c2ccccc2)c(O)c1 | inactive | inactive | inactive | inactive | inactive | inactive | 33.1 µM (active) | inactive | inactive | inactive | inactive | inactive | 4.67 µM (active) | inactive | 23.4 µM (active) |  |  |  |  |  |
| O=c1cc(-c2ccc(O)c(O)c2)oc2cc(O[C@@H]3O[C@H](CO)[C@@H](O)[C@H](O)[C@H]3O)cc(O)c12 | inactive |  | inactive |  | inactive | inactive | inactive | inactive | inactive | inactive | inactive | inactive | 8.31 µM (active) | inactive |  | inactive | inactive | inactive | inactive | inactive |
| CC(=O)Oc1cc2c(c(OC(C)=O)c1C1CCc3cc(Cl)c(Cl)n31)C(=O)n1c-2cc(Cl)c1Cl (stereo not drawn) | inactive | inactive | inactive | 14.8 µM (active) |  | 13.2 µM (active) | inactive |  | inactive | inactive | inactive | inactive | 2.09 µM (active) | inactive | 9.33 µM (active) | inactive | inactive | inactive |  |  |
| CC(=O)O[C@H]1c2ccccc2-c2c3c(cc4c2[C@@H]1N(C(C)=O)CC4)OCO3 | inactive | inactive | inactive | inactive | inactive | inactive | inactive | inactive | inactive | inactive | inactive | inactive | inactive | inactive |  | inactive | inactive | inactive | inactive | inactive |
| COC(=O)[C@]1([C@H]2CCC(=O)O2)CC(=O)c2c(O)cc(C)cc2O1 | inactive | inactive | inactive | inactive | inactive | inactive | inactive | inactive | inactive | inactive | inactive | inactive | inactive | inactive | inactive | inactive | inactive | inactive | inactive | inactive |
| CO[C@H]1/C=C/CCCCC(=O)O[C@@H](/C(C)=C/[C@H](C)C(=O)C[C@H](O)CC2CC(=O)NC(=O)C2)[C@@H](C)C1 | inactive | inactive | inactive | 5.26 µM (active) | 20.9 µM (active) |  |  | inactive | inactive | inactive | inactive | inactive | inactive | inactive | inactive | inactive | inactive | inactive | inactive | 17.2 µM (active) |
| O=Cc1ccc2n1C[C@]1(C[C@H](O)[C@@H](CO)O1)OC2 | inactive | inactive | inactive | inactive | inactive | inactive | inactive | inactive | inactive | inactive | inactive | inactive | inactive | inactive | inactive | inactive | inactive | inactive | inactive | inactive |
| CC(CCC[C@]1(C)C(=O)C=C[C@@]23C[C@]4(C)O[C@@H](C[C@@H]4[C@H]2O)C31)C(=O)O (stereo partly drawn) | inactive | inactive | inactive | inactive | inactive | inactive | inactive | inactive | inactive | inactive | inactive | inactive | inactive | inactive | inactive | inactive | inactive | inactive | inactive | inactive |
| CC(=O)c1c(C)cc2c(c1O)C(=O)c1c(O)cc(O)cc1C2=O | inactive | inactive | inactive | inactive | inactive | inactive | inactive | inactive | inactive | inactive | inactive | inactive | inactive | inactive | inactive | inactive | inactive | inactive | inactive | inactive |
| CC(C)=CCC/C(C)=C/Cc1cc([C@@H]2CC(=O)c3c(cc(O)c(CC=C(C)C)c3O)O2)ccc1O | inactive |  | inactive | inactive | inactive | inactive | inactive |  | inactive | inactive | inactive | inactive | 23.4 µM (active) | inactive | inactive | inactive | inactive | inactive | inactive | inactive |
| C[C@@]1(CCC(=O)Nc2c(O)ccc(C(=O)O)c2O)C(=O)C=C[C@]23C[C@H]4C[C@H](O[C@@]4(C)C2)C31 (stereo partly drawn) | inactive | inactive | inactive | inactive | inactive | inactive | inactive | inactive | inactive | inactive | inactive | inactive | inactive | inactive | inactive | inactive | inactive | inactive | inactive | inactive |
